PNC inhibitor: High Content Assay for Compounds that inhibit the Assembly of the Perinucleolar Compartment | PC3M PTB-GFP, PNC prevalence imaging, 16 h; hits give low values | activity change (PNC), negative = inhibition, % at 10 µM | AID 2417, 2010 | 140,000 compounds, 3.1% hits;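 active = readout at or below -70, meaning at least 70% loss of cells showing the perinucleolar compartment, a nuclear body marking cancer cells; inconclusive = readout between -30 and a set limit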;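 also: plate controls were DMSO wells for no effect and camptothecin positive control wells for full effect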
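Compounds are pinned in duplicate onto adhered PC3M cells stably expressing GFP-tagged PTB and incubated 16 h at 37 C. Cells are then fixed, nuclei stained with Hoechst, and PNC-positive cells counted.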
ALDH1A1 inh: qHTS Assay for Inhibitors of Aldehyde Dehydrogenase 1 (ALDH1A1); Aldehyde dehydrogenase 1A1 (Homo sapiens), P00352; Purified ALDH1A1, NADH fluorescence, propionaldehyde substrate; Potency, µM (titrated, usually from 75.3 µM), for the others: top-dose activity, negative = inhibition, hits mostly inhibitors; 220,000 compounds, 7.3% hits; AID 1030, 2008;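 also: potency is read from the fitted curve at half-maximal effect; plate controls were no enzyme wells and a reference inhibitor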
HPGD inh: qHTS Assay for Inhibitors of HPGD (15-Hydroxyprostaglandin Dehydrogenase); 15-hydroxyprostaglandin dehydrogenase [NAD(+)] (Homo sapiens), P15428; purified HPGD, NADH fluorescence kinetic, PGE2 substrate; Potency, µM, inactives show top-dose activity change, negative = inhibition, hits mostly inhibitors; 150,000 compounds, 4.3% hits; AID 894, 2007; also: potency is read from the fitted curve at half-maximal effect
Target sequence (P15428 whole entry, looked up): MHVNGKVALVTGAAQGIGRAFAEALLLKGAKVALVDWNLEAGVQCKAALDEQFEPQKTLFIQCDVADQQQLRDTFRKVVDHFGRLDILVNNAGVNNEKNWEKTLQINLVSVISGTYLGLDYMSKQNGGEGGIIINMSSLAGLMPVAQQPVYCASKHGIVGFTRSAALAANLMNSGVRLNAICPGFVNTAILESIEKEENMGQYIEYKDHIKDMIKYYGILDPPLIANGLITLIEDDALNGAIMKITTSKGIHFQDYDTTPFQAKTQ
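NADH formation kinetics: reaction with 30 uM PGE2 and 1 mM NAD+ (final), 20 nM enzyme, Tris-HCl pH 8 with Tween 20, after 15 min compound preincubation at room temperature. Fluorescence change, last versus first of five reads.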
An asterisk follows results filed as active; ? = inconclusive; / = no result given; [ ] = another dose, or the depositor's remark. The list is not random: actives were taken first. Their share in the collection is about 11%. Unless noted, calls follow the shape of the dose curve; as a rule, active = well fitted inhibition curve with a large enough effect (not every such curve was filed as active); inconclusive = small, poorly fitted or top-dose-only effect, or another doubt; inactive = no such curve, though single readings can be large or run the other way. Unless noted, % is scaled to controls: 0 for no effect and ±100 for the full control effect.

SMILES	PNC inhibitor	ALDH1A1 inh	HPGD inh
CCN(CC)c1ccc(N=Cc2ccccc2[N+](=O)[O-])cc1	-99*	2µM*	-12%
CCC(C)c1ccc(OCCN2CCCC2)cc1 (centres undefined)	44	?	-3%
N#Cc1cccc(NC(=O)N2CCC3(CC2)CCN(C(=O)c2ccco2)CC3)c1	/	10µM*	-9%
COc1ccc(-c2nc3cnc(Nc4cccc(OC)c4)nc3n(C3CC3)c2=O)cc1	/	1%	/
Cn1cccc1/C=C1\SC(=S)N(Nc2ccccc2)C1=O	/	3.5µM*	/
O=C1CC(N2CCN(c3ccc(O)cc3)CC2)C(=O)N1Cc1cccs1 (centres undefined)	-26	25µM*	-1%
C/C(=N\NC(=O)CNc1cccc(Cl)c1C)C1CC1	/	2%	/
COCCN(C(=S)Nc1cc(C)cc(C)c1)C(C)c1ccco1 (centres undefined)	/	12%	/
FC(F)Oc1ccc(-c2csc(Cc3nnc4n3CCCCC4)n2)cc1	-100*	1%	-15%
COc1ccccc1Cn1[nH]nnc1=S	/	4µM*	/
COC(=O)C1=C(C)NC(C)=C(C(=O)OC)C1c1ccc2ccccc2n1	19	-9%	-8%
Cc1nc(NC(=O)C(Cl)Cl)sc1C(=O)N(C)C	30	-6%	-16%
Cc1cc(C)c(C#N)c(SCC(=O)c2cccs2)n1	?	?	16µM*
C[C@@H]1C(=O)O[C@@H]2C[C@]34[C@H]5C[C@@H](C(C)(C)C)[C@@]36[C@@H](OC(=O)[C@@H]6O)O[C@@]4(C(=O)O5)[C@@]12O	/	2%[20.9 µM]	1%
CNCC[C@H](Oc1ccccc1OC)c1ccccc1	/	1%	6%
CCSC1=N/C(=C\c2cccc(F)c2)C(=O)S1	?	7%	-6%
COc1ccc(CC(=O)c2ccc(OC)c(OC)c2)cc1	-13	-6%	-17%
O=C(c1ccco1)n1nc(-c2ccco2)nc1SCc1ccccc1	47	-5%	?
S=C1NCCc2ccc(Cl)cc2C1c1ccccc1Cl (centres undefined)	-100*	13%	-5%
COC(=O)C(C(C)=O)C(NC(=O)OC(C)(C)C)c1ccccc1 (centres undefined)	/	1%	-3%
COC(=O)CN1C(=S)N(c2ccc(Cl)cc2)C(=O)C1CC(=O)Nc1ccc(Cl)cc1 (centres undefined)	41	-5%	32µM*
COc1ccc(Cc2nnc(SCC(=O)N3CCc4ccccc4C3)o2)cc1	-7	13µM*	/
COC(=O)CNC(=O)C1(CC(C)C)C=CCN1C(C)=O (centres undefined)	/	7%	-3%
O=c1[nH]ncc(N2CCCCC2)c1Cl	7	-4%	-9%
COc1ccc(Cc2nc(=S)[nH][nH]2)cc1Br	/	6.3µM*	/
SMILES	PNC inhibitor	ALDH1A1 inh	HPGD inh
CC(C)=CCOc1ccc(/C=C/C(=O)c2ccc(OCC=C(C)C)cc2OCC(=O)O)cc1	/	-6%	11µM*
O=[N+]([O-])c1ccc(O)c(Nc2ncnc3ccccc23)c1	/	-4%	/
CCN(C(=O)COc1cc(=O)n(CC)c2ccccc12)c1cccc(Cl)c1	6	6.3µM*	-3%
N#Cc1ccccc1Sc1ccccc1C(=O)OCC(=O)N1CCN(C(=O)c2ccco2)CC1	-28	14µM*	?
COCOc1c2c(c(OCOC)c3c(OCOC)cccc13)/C(=N/N[S+](=O)([O-])c1ccc(C)cc1)C1=C2CCCC1	/	-10%	-24%
Cc1ccccc1NC(=S)NCc1ccc2c(c1)OCO2	36	-8%	?
O=C1[C@@H]2[C@H]3[C@H](O)[C@H](O)C/C(=N/OC[C@@H](O)COCc4ccco4)[C@@H]3CC[C@H]2C(=O)N1c1ccc(F)cc1F	/	3%[13.5 µM]	/
S=c1[nH]nc(-c2ccco2)n1/N=C/C=C/c1ccccc1	0	?	14µM*
CC1CCCCN1C(=O)c1cc(-c2ccc(Cl)c(Cl)c2)on1 (centres undefined)	-8	?	4.5µM*
CCC(Oc1ccccc1)C(=O)Nc1ccsc1C(=O)OC (centres undefined)	14	14µM*	?
CCN(/N=C/c1ccc(Cl)cc1)c1cc(=O)n(C)c(=O)[nH]1	6	?	28µM*
O=C(c1csnn1)N1CCC2(CC1)CCN(c1ncccn1)CC2	/	4%	-11%
Cc1ccc(C(=O)NC(=S)Nc2ccc(S(=O)(=O)N3CCN(C)CC3)cc2)cc1	20	?	-12%
O=C(NCC1CCCO1)C1CCN(S(=O)(=O)c2ccccc2)CC1 (centres undefined)	/	2%	/
Cc1cccc2c1c1ccc3c(c1n2C)C(=O)C=CC3=O	/	0.32µM*	/
O=C(O)C[n+]1ccccc1	/	8%[13.5 µM]	-15%
CC12C=C(/C=C/C=C/c3ccco3)C(C)(C1)C(/C=C/c1ccco1)CC2=O (centres undefined)	/	-14%[13.5 µM]	/
COCCn1c(=S)[nH]c2cc(C(=O)NC(C)C)ccc2c1=O	28	0.18µM*	-12%
CCSc1oc(-c2ccco2)nc1S(=O)(=O)c1ccccc1	3	?	-21%
COc1ccc2[nH]cc(CCNc3ccnc(-c4c(C)noc4C)n3)c2c1	/	11%	/
CCCC(=O)Nc1ccc(NC(=O)C2CC2)cn1	17	8%	-15%
CCOC(=O)c1c(CC(C)C)csc1NC=O	25	?	-19%
CCC(C(=O)OCC(=O)Nc1c(Cl)cccc1Cl)c1ccccc1 (centres undefined)	53	7%	-10%
O=C1CC(SC2=NCCS2)C(=O)N1c1ccc(Br)cc1 (centres undefined)	?	7.9µM*	-10%
Cc1ccc(CSc2nnc(C)c(=O)[nH]2)cc1	/	11%	/
SMILES	PNC inhibitor	ALDH1A1 inh	HPGD inh
CCOC(=O)C1=C(Cn2cnc3ccccc32)NC(=O)NC1c1cc(C)ccc1C (centres undefined)	-28	17%	-1%
CCn1c(SCC(=O)N2CCc3ccccc3C2)nc2sc(C)c(C)c2c1=O	?	-5%	-10%
O=C(N/N=C/c1ccc(OC(=O)c2ccccc2)c([N+](=O)[O-])c1)c1ccc(O)cc1	-26	7%	-12%
Cc1cc(C=O)c(C)n1-c1sc2c(c1C(=O)O)CCCC2	18	4%	0%
CCCc1nnc(NC(=O)OCC)s1	/	1%	/
CCCNS(=O)(=O)c1ccc(OCC(=O)OC)cc1	-27	?	-8%
O=C(Nc1cccc(S(=O)(=O)N2CCOCC2)c1)C(c1ccccc1)N1CCCCC1 (centres undefined)	/	7.1µM*	/
COc1ccc2c(c1)C(=O)[C@H](OC(=O)NCc1ccco1)[C@@H](c1ccc(OC)c(Br)c1)O2	/	?	-3%
COc1ccc(CNc2ncnc3ccc(-c4cccc(NS(C)(=O)=O)c4)cc23)c(OC)c1	/	3%	/
CC1CC(=O)NN1C(=O)c1ccccc1 (centres undefined)	/	-4%	/
CC1Cc2ccccc2N1C(=O)CSc1nc2ccccc2s1 (centres undefined)	?	-5%	-17%
NC(=O)c1c(NC(NC(=O)c2ccco2)(C(F)(F)F)C(F)(F)F)sc2c1CCCC2	?	32µM*	-6%
Cc1ccc(C)c(Cn2nnc3c(=O)[nH]c(C4CCCN(C(=O)C5CCCCC5)C4)nc32)c1 (centres undefined)	14	13µM*	6.3µM*
CC(C)(C)[C@]1(O)CCN2C[C@H]3c4ccccc4CCc4cccc(c43)[C@@H]2C1	?	9%	1%
O=c1cc(-c2ccccc2Cl)oc2c([N+](=O)[O-])c(O)cc(O)c12	?	-11%	28µM*
COC(=O)NC(c1ccc(F)cc1)C(C(C)=O)C(=O)OC (centres undefined)	/	28%[13.5 µM]	/
